GLP1R ag – agonists of human GLP-1 receptor; HEK293 GLP-1R CRE-luciferase, luminescence, 4-6 h; cells express a hypersensitive GLP-1R form; 0.007% of 380,000 active; Potency, µM (series often up to 45.6 µM), most hits filed as activators
GLP-1R inv ag – acts as inverse agonist at human GLP-1 receptor | 1.6% of 410,000 active | HEK293 GLP-1R CRE-luciferase, luminescence, 24 h; GLP-1R form is constitutively active | Potency, µM (series often up to 38.3 µM), most hits filed as inhibitors | P43220; note: nearly all actives have a fitted effect of over 55% in size
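Cells are plated, allowed 12 hours at 37 deg C, then treated with compounds for 24 hr before luciferase detection reagent is added and luminescence is read after 12 min at room temperature. The HEK293 line carries constitutively active GLP-1R with a cAMP-responsive reporter.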
DRD3 agonist – D3 dopamine receptor (human) agonism. 0.58% of 410,000 active. D3R DiscoveRx beta-arrestin cells, luminescence, 90 min. max activation, %. AID 652048; in the data active = max activation above about 30%
Target sequence (P35462 whole entry, looked up): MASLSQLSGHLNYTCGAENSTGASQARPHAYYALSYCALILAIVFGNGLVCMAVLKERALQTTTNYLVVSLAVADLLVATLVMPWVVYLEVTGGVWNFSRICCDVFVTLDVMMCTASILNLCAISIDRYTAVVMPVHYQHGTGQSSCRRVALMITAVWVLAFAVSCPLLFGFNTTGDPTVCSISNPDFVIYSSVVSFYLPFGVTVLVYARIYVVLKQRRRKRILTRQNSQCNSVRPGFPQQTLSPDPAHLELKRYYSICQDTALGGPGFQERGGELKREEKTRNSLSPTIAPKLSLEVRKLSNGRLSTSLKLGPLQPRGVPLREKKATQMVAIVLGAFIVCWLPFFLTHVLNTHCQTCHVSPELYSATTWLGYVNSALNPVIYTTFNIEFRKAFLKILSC
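Cells at 1500/well, incubated overnight, then treated with pinned compounds (dopamine as control) for 90 min at 37 degrees C. DiscoveRx reagent added for 30 - 60 minutes at room temperature; luminescence read.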
DRD3 antagonist – blocks the human D3 dopamine receptor; P35462; D3R cells, DiscoveRx beta-arrestin luminescence, antagonist mode; stronger effect = lower value; max response, negative = inhibition, %; 2.5% of 360,000 active; AID 652054; in the data active = max response below about -50%; inconclusive = no clear call, values can overlap the other calls
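Cells expressing the human receptor were seeded at 1500 cells/well, incubated overnight at 37 degrees C in 5% CO2, then exposed to library compounds with dopamine controls for 90 minutes at 37 degrees C before luminescent detection.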
Large screens that a line does not name were inactive. This is a sample that favours compounds with a hit; in the whole collection about 4.3% have one here. Unless noted, calls come from the whole dose curve; as a rule, active = well fitted curve in the direction sought with a large enough effect; inconclusive = small, poorly fitted or top-dose-only effect, or another doubt; inactive = no such curve, though single readings can be large; an effect the other way counts as inactive or inconclusive.

CC[C@]12c3[nH]c4ccc(Cl)cc4c3CCN1C(=O)[C@@H](CC(=O)NCCCN(C)C)C[C@@H]2C(=O)N1CCN(C(=O)c2ccco2)CC1	none
CC1(C)CC2CC(C)(CN2/C=N/c2sc3c(c2C#N)CC(C)(C)NC3(C)C)C1 (stereo not given)	GLP-1R inv ag 1.1µM
OC(COc1cccc2ccccc12)CN1CCN(c2ccccc2Cl)CC1 (stereo not given)	GLP-1R inv ag inconclusive, DRD3 antagonist -80.6
COC(=O)C1(C(=O)OC)C[C@H](c2ccc(OC)cc2)N(Cc2ccccc2OC)[C@@H]1c1ccc(OC)cc1	GLP-1R inv ag inconclusive (no result: GLP1R ag)
O=C(Nc1ccc(Cl)c(Cl)c1)Nc1ccccc1C(=O)O	GLP-1R inv ag 5.6µM
CC(C)Oc1ccc(CNC(=O)c2ccccc2NC(=O)c2nsc3ccccc23)cc1	none (no result: GLP1R ag, DRD3 antagonist)
CCN(CCO)CCCC(C)Nc1ccnc2cc(Cl)ccc12 (stereo not given)	none (no result: GLP-1R inv ag, DRD3 antagonist)
CCc1ccc(NC(=O)Cn2nnc(C(=O)Nc3ccc(F)cc3)c2N)cc1	none (no result: GLP1R ag, DRD3 antagonist)
O=C(O)c1ccccc1NC(c1ccccc1)c1ccc2cccnc2c1O (stereo not given)	GLP-1R inv ag inconclusive, DRD3 antagonist -95.3
CC(=O)n1cc(N(C(=O)CCl)c2ccc(Cl)cc2)c2ccccc21	GLP-1R inv ag 11.2µM, DRD3 antagonist -57.9
O=C1Nc2cc(C(=O)NCCCN3CCOCC3)ccc2S/C1=C/c1cccc(Cl)c1	none
Cc1ccc(-c2nc(CS(=O)(=O)CC(=O)NCc3ccc(Cl)cc3)c(C)o2)cc1	none (no result: GLP1R ag, DRD3 antagonist)
CC(C)(C)OC(=O)N1CCC(c2c(C(=O)NC3CCN(Cc4ccccc4)CC3)cnn2-c2cccc(F)c2)CC1	none (no result: GLP1R ag, DRD3 antagonist)
COc1cc(C)ccc1OCCCCNCc1ccccc1	none
CCN(CC)C(=O)C1=C(C)N(CCCOC)C(=O)C(CC(=O)NC2CC2)C1 (stereo not given)	DRD3 antagonist -116
O=C1C(Cc2ccccc2)C(c2ccccc2)N1c1ccccc1 (stereo not given)	GLP-1R inv ag inconclusive
Cc1ccc(-c2csc3ncnc(SCC(N)=O)c23)cc1	none
CCOc1ccc(CCNC(=O)Cn2ncn3c(cc4sc(C)cc43)c2=O)cc1OCC	none (no result: GLP1R ag, DRD3 antagonist)
Cc1nn2c(NC(C)C)c3c(nc2c1-c1ccccc1)CCC3	GLP-1R inv ag 10µM
COc1cccc(N2[C@@H](CC(=O)O)c3ccccc3S2(=O)=O)c1	none
COc1ccc(OC)c(C2C(C(=O)Nc3nc4ccccc4s3)=C(C)NC3=C2C(=O)CCC3)c1 (stereo not given)	GLP-1R inv ag inconclusive, DRD3 agonist 30
OC(c1ccccc1)(c1nc(/C=C/c2ccc(C(F)(F)F)cc2)cs1)C(F)(F)F (stereo not given)	GLP-1R inv ag 7.94µM
CCN(CC)CCNC(=O)C12CC3CC(CC(C3)C1)C2	DRD3 antagonist -63
CC(NS(=O)(=O)c1cccc(S(=O)(=O)c2ccccc2)c1)C(=O)O (stereo not given)	none
COc1ccc2[nH]c3c(c2c1)CCN1C(=O)C(CC(=O)NCCCn2ccnc2)C[C@H](C(=O)N(C(C)C)C(C)C)[C@@]31C (stereo not given in full)	DRD3 agonist 51.1
Cc1nc(N2CCN(C(=O)c3ccco3)CC2)nc2c1C(=O)CC(C)C2 (stereo not given)	none
COCC(C)NC(=O)CCS(=O)(=O)c1nc(-c2ccc(OC)cc2)cc(C(F)(F)F)n1 (stereo not given)	DRD3 antagonist -87
CCn1ccc2c(OCC(=O)NCc3ccc(C)cc3)cccc2c1=O	none (no result: GLP1R ag, DRD3 antagonist)
CC1=CC(C)(C)Nc2ccc(C)cc21	none
COCCNC(=O)C1(C)CCCN(Cc2ccc(C)c3ccccc23)C1 (stereo not given)	DRD3 antagonist -52
O=C(CCCC(=O)NNC(=O)Nc1ccccc1)NNC(=O)Nc1ccccc1	none
COC(=O)c1cn(NC(=O)C2CCC(C)CC2)c(=O)c2ccccc12 (stereo not given)	none
CCOC(=O)c1c(C)n(C)c2ccc(OCC(O)CN3CCC(C)CC3)cc12 (stereo not given)	GLP-1R inv ag inconclusive, DRD3 antagonist -102
COC(=O)c1c(NC(NC(=O)C(C)C)C(Cl)(Cl)Cl)sc2c1CCC2 (stereo not given)	GLP-1R inv ag 8.9µM, DRD3 antagonist inconclusive
CCc1nc2c(OCC(=O)C(C)(C)C)cccn2c1N(C=O)CC(=O)N(C)C	DRD3 antagonist -98
CN(C)/C=C/c1oc2ccc(O)cc2c1[N+](=O)[O-]	DRD3 antagonist -52
Cn1nnnc1SCCCNCc1ccccc1OCc1ccc(Cl)cc1	none (no result: GLP1R ag, DRD3 antagonist)
CC1CCN(c2ccc3c(c2)S(=O)(=O)c2cccc(C(=O)NC[C@@H]4CCCO4)c2C3=O)CC1	DRD3 agonist 31.3
C=CCc1ccccc1OCCNCCCOC	DRD3 antagonist -102
CCCN(CCC)C(=O)Cn1c(SCc2cccc(C(F)(F)F)c2)nc2cccnc21	none (no result: GLP1R ag, DRD3 antagonist)
Cc1cccc(NC(=S)NC2CC3CCCC(C2)N3Cc2cccs2)c1C (stereo not given)	GLP-1R inv ag inconclusive, DRD3 antagonist -72.3
Cc1cc(N2CCC(C(=O)Nc3ccc(F)cc3)CC2)nc(-c2ccccc2)n1	GLP-1R inv ag 10µM
COc1ccc(C(CNC(=O)Cc2c(F)cccc2Cl)N2CCCCC2)cc1 (stereo not given)	DRD3 antagonist -111.1
CCc1ccccc1NCc1nnc2n1CCCCC2	none (no result: DRD3 antagonist)
COc1ccc(NS(=O)(=O)c2cccc(C(=O)NCC(c3ccco3)N3CCCCC3)c2)cc1 (stereo not given)	GLP-1R inv ag inconclusive
O=C(NCCN1CCN(c2ccccc2)CC1)C1CCCN(S(=O)(=O)c2cnc[nH]2)C1 (stereo not given)	DRD3 antagonist -63
Cc1cccc2c1cnn2C(=O)CCC(=O)N1CCC(C)CC1	GLP-1R inv ag inconclusive, DRD3 antagonist -57
CCN(CC)CCOC(=O)CCc1cccc2ccccc12	DRD3 antagonist -66
COc1ccc(-c2noc(CNC(=O)c3ccccc3Br)n2)cc1	none (no result: GLP1R ag, DRD3 antagonist)
COc1ccc(C(C(=O)NC(C)(C)C)n2c(=O)c(-c3cc4ccccc4[nH]3)nc3ccccc32)cc1 (stereo not given)	GLP-1R inv ag 10µM (no result: GLP1R ag)
Cc1csc(N/N=C/c2ccc(O)c([N+](=O)[O-])c2)n1	DRD3 antagonist -54
COc1ccc(NC(=O)NCCCCc2ccccc2)cc1	GLP-1R inv ag 6.31µM
CCOc1ccc(/C=C/C(=O)N(CC)CC(=O)Nc2ccc3c(c2)OCCO3)cc1OC	none
O=C(CN1CCc2ccccc2C1)Nc1ccc(F)cc1	none
COc1ccc(OC)c(C2CC(=O)c3c([nH]c(C(=O)OCC4CCCCC4)c3C)C2)c1 (stereo not given)	GLP-1R inv ag inconclusive (no result: GLP1R ag, DRD3 antagonist)
COc1ccc(CCC(=O)N2CCN(S(=O)(=O)c3ccc4ccccc4c3)CC2)cc1	none
